G6PDH CS: L. mesenteroides G6PDH inhibitors, counter-screen for G6PDH-coupled screening assays, biochemical, Leuconostoc mesenteroides enzyme; glucose-6-phosphate dehydrogenase [Leuconostoc mesenteroides]; inhibition, % at 5 µM; 200,000 compounds, 0.12% hits; Purified L. mesenteroides G6PDH, diaphorase/resazurin coupled fluorescence, 45 min; in the data active means inhibition above about 50%
PfM18AAP inh-1: PfM18AAP inhibitors, malaria aminopeptidase, primary screen, biochemical, QFRET, recombinant enzyme | M18 aspartyl aminopeptidase (Plasmodium falciparum 3D7) | H-Glu-NHMec fluorogenic cleavage | inhibition, % at 7.35 µM | 290,000 compounds, 1.2% hits | AID 1822, 2009;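 active means inhibition above the campaign mean inhibition over all tested compounds plus 3 SD, cut at about 28% in these data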
SUMO HTRF inh: inhibitors of in vitro SUMOylation cascade, primary screen, biochemical, HTRF, uHTS. HTRF SUMOylation assay, SAE1/SAE2 + UBC9. inhibition, % at 35 µM. 290,000 compounds, 0.36% hits. AID 2006, 2009; in the data active means inhibition above about 50%, passing the limit was not always enough
PHOSPHO1 block: PubChem AID 1565; recombinant PHOSPHO1, absorbance phosphatase assay; 290,000 compounds, 1.1% hits; inhibition, % at 13.3 µM; in the data active means inhibition above about 60%
Target sequence (Q8TCT1 whole entry, looked up): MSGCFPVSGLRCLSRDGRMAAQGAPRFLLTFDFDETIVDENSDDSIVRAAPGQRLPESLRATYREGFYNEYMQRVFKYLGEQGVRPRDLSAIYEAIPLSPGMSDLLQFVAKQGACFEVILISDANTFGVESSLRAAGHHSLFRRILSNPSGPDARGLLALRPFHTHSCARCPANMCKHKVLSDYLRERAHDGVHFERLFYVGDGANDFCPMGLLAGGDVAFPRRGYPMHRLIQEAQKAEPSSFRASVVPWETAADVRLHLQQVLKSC
HDAC3 inhib: HDAC3 deacetylase inhibitors, primary screen, biochemical, fluorescence, cell-free homogeneous | Histone deacetylase 3 (Homo sapiens), O15379 | recombinant HDAC3, fluorogenic peptide/trypsin coupled | inhibition, % at 8.3 µM | 320,000 compounds, 0.15% hits | AID 2718, 2010; in the data active means inhibition above about 26%, passing the limit was not always enough
Target sequence (O15379 whole entry, looked up): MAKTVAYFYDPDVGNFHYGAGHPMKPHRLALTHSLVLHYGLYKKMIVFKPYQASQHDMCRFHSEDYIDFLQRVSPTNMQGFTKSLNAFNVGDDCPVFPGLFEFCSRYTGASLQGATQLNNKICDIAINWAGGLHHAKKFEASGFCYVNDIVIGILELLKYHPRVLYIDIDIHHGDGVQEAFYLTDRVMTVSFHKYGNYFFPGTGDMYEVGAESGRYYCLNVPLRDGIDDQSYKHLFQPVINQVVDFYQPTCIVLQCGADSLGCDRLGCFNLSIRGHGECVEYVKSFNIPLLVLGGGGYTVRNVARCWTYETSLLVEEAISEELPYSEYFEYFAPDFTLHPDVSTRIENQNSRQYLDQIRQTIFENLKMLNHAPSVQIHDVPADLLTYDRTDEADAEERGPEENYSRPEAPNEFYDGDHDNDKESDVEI
p97 inhibitor: inhibitors of human p97 ATPase, primary screen, biochemical. Transitional endoplasmic reticulum ATPase (Homo sapiens), P55072. recombinant p97 ATPase, Kinase-Glo ATP luminescence, 3 h. inhibition, % at 8 µM. 220,000 compounds, 0.42% hits; in the data active means inhibition above about 15%
PfM18AAP inh-2: PfM18AAP inhibitors, malaria aminopeptidase, confirmation, biochemical, QFRET, recombinant enzyme, triplicate. shares compounds with PfM18AAP inh-1. H-Glu-NHMec fluorogenic cleavage. inhibition, % at 7.35 µM. 2,400 compounds, 28% hits. AID 2170, 2009;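 active means mean inhibition over replicate wells above the hit cutoff set for the earlier primary screen, cut at about 29% in these data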
CTSL1 confirm: cathepsin L1 inhibitors, retest, confirmation, counter-screen for PFM18AAP inhibitor project, biochemical, QFRET, triplicate; shares compounds with PfM18AAP inh-1; purified cathepsin L1, Z-Leu-Arg-MCA fluorescence; inhibition, % at 5.96 µM; 2,400 tested, under 10 active;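 active means average inhibition across replicates above the hit cutoff set in the earlier primary screen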
Large screens that a line does not name were inactive (follow-up assays come after a bar, where shown). An excerpt weighted towards active compounds, which were near 2.5% of everything screened.

N#Cc1c(Cl)nsc1NN	PfM18AAP inh-1 39 | PfM18AAP inh-2 29 | CTSL1 confirm inactive
Oc1ccc(-c2cn3c(n2)SCC3)cc1O	PfM18AAP inh-1 73, PHOSPHO1 block 80 | PfM18AAP inh-2 65 | CTSL1 confirm inactive
COc1ccccc1N(CC(=O)N1CCCC1)S(=O)(=O)c1cc([N+](=O)[O-])ccc1Cl	none (no result: G6PDH CS, PfM18AAP inh-1, SUMO HTRF inh, PHOSPHO1 block, p97 inhibitor)
Cc1ccc(/C=C2/SC(=S)N(c3ccc(S(=O)(=O)Nc4nccs4)cc3)C2=O)cc1	none (no result: G6PDH CS, SUMO HTRF inh)
O=C(N/N=C/c1ccc(OC(=O)c2ccccc2)cc1)c1cccnc1	none (no result: G6PDH CS, p97 inhibitor)
Cn1ncc(Cl)c1C(=O)N1CCN(c2ccccc2)CC1	none (no result: G6PDH CS, p97 inhibitor)
CCOC(=O)c1c(NC(=O)C2CCCO2)sc(C(=O)OC(C)(C)C)c1C (centres undefined)	PfM18AAP inh-1 35, PHOSPHO1 block 83 | PfM18AAP inh-2 inactive | CTSL1 confirm inactive
COc1cccc(C2C(C(=O)c3cccs3)=C(O)C(=O)N2c2cc(C)on2)c1 (centres undefined)	PfM18AAP inh-1 35 | PfM18AAP inh-2 inactive | CTSL1 confirm inactive
CC(C)=CC1C(C(=O)NCCc2ccccc2)C1(C)C (centres undefined)	none (no result: G6PDH CS, PfM18AAP inh-1, SUMO HTRF inh, PHOSPHO1 block, p97 inhibitor)
Cc1ccc(-n2c(CCc3nc4ccccc4[nH]3)n[nH]c2=S)cc1	PfM18AAP inh-1 33, PHOSPHO1 block 81 | PfM18AAP inh-2 inactive | CTSL1 confirm inactive
O=C(Cc1ccc(Cl)cc1)NNC(=S)NC(=O)c1cccnc1	PfM18AAP inh-1 50 | PfM18AAP inh-2 inactive | CTSL1 confirm inactive
COc1ccccc1CNS(=O)(=O)c1ccc2c(c1)NC(=O)CO2	none (no result: G6PDH CS, HDAC3 inhib, p97 inhibitor)
O=c1c2ccccc2cnn1Cc1n[nH]c(=S)n1-c1ccc(F)cc1	PfM18AAP inh-1 36 | PfM18AAP inh-2 inactive | CTSL1 confirm inactive
O=C(Nc1ncn[nH]1)c1ccccc1Br	PfM18AAP inh-1 38 | PfM18AAP inh-2 44 | CTSL1 confirm inactive
CC(=O)NCc1ccc(-c2csc(N)n2)s1	PfM18AAP inh-1 37 | PfM18AAP inh-2 inactive | CTSL1 confirm inactive
O=C(CSc1ccc(-c2ccco2)nn1)Nc1ccc(F)cc1F	none (no result: G6PDH CS, p97 inhibitor)
O=C1C2C3C=CC(C4CC34)C2C(=O)N1/N=C/c1ccc(-c2ccc([N+](=O)[O-])cc2)o1 (centres undefined)	none
COc1ccc(Nc2nc3c([nH]2)c(=O)[nH]c(=O)n3C)cc1	PfM18AAP inh-1 35 | PfM18AAP inh-2 inactive | CTSL1 confirm inactive
S=c1[nH]nc(Cn2cnc3ccccc32)n1-c1ccccc1	PfM18AAP inh-1 42 | PfM18AAP inh-2 inactive | CTSL1 confirm inactive
Cc1nonc1C(=O)N/N=C/c1ccc(O)c(O)c1	PfM18AAP inh-1 66 | PfM18AAP inh-2 66 | CTSL1 confirm inactive
Cc1cc(C(=O)NNC(=O)/C=C/c2ccc(F)cc2)c(C)o1	none (no result: G6PDH CS, p97 inhibitor)
COc1cc(/C=N/N2C(C)CCCC2C)cc(OC)c1O (centres undefined)	PfM18AAP inh-1 39 (no result: G6PDH CS, p97 inhibitor) | PfM18AAP inh-2 inactive | CTSL1 confirm inactive
N#Cc1c(-c2ccccc2)cc(-c2ccccc2)nc1SCC(=O)NCC(=O)O	PfM18AAP inh-1 38 (no result: G6PDH CS) | PfM18AAP inh-2 inactive | CTSL1 confirm inactive
Cc1ccc(-c2nn[nH]n2)o1	PfM18AAP inh-1 76 | PfM18AAP inh-2 54 | CTSL1 confirm inactive
CCN1CCc2nc3sc(C(=O)N4CCc5ccccc5C4)c(N)c3cc2C1	PfM18AAP inh-1 35 (no result: G6PDH CS, p97 inhibitor) | PfM18AAP inh-2 inactive | CTSL1 confirm inactive
CCc1nnc(NC(=O)CN2C(=O)/C(=C/c3cc(OC)c(OC)c(OC)c3)SC2=S)s1	PfM18AAP inh-1 33 (no result: HDAC3 inhib) | PfM18AAP inh-2 inactive | CTSL1 confirm inactive
Fc1ccc(N=c2ssnc2Cl)c(F)c1	PfM18AAP inh-1 32 | PfM18AAP inh-2 inactive | CTSL1 confirm inactive
O=C(NCC(=O)N1CCN(c2ccccc2O)CC1)c1ccco1	PfM18AAP inh-1 34 (no result: G6PDH CS, p97 inhibitor) | PfM18AAP inh-2 inactive | CTSL1 confirm inactive
CCOC(=O)c1sc(NC(=O)C2CCCO2)c(C(=O)OCC)c1C (centres undefined)	none (no result: PfM18AAP inh-1, HDAC3 inhib, p97 inhibitor)
Cc1cccc(Nc2nc(NCc3ccco3)c3ccccc3n2)c1	none
CC1Sc2ccc(C(=O)O)cc2NC1=O (centres undefined)	PfM18AAP inh-1 44 | PfM18AAP inh-2 inactive | CTSL1 confirm inactive
O=C(NCC1CC1)Nc1ccccc1	none (no result: G6PDH CS, p97 inhibitor)
O=C(CCNC(=O)c1ccccc1)NCCc1ccc(Cl)cc1	none (no result: G6PDH CS, p97 inhibitor)
N#C/C(=C(/O)CSc1ncn[nH]1)c1nc2ccccc2[nH]1	PfM18AAP inh-1 64 | PfM18AAP inh-2 inactive | CTSL1 confirm inactive
C=CCN(CC(O)c1cccc([N+](=O)[O-])c1)C(C)CCc1ccccc1 (centres undefined)	none (no result: G6PDH CS)
CN(C(=O)COC(=O)CCCN1C(=O)c2cccc3cccc(c23)C1=O)C1CCS(=O)(=O)C1 (centres undefined)	none (no result: G6PDH CS, PfM18AAP inh-1, SUMO HTRF inh, PHOSPHO1 block, p97 inhibitor)
Cc1ccc(/C=N/n2c(-c3ccccc3)n[nH]c2=S)cc1	none (no result: G6PDH CS, p97 inhibitor)
COc1cc(/C=N/NC(=O)c2nonc2C)ccc1O	none
Cc1nn(-c2ccccc2)c(Cl)c1/C=C1\SC(=S)N(CCCCCC(=O)O)C1=O	none (no result: G6PDH CS)
O=C(O)c1ccc(O)c(O)c1	PfM18AAP inh-1 79 (no result: G6PDH CS) | PfM18AAP inh-2 65 | CTSL1 confirm inactive
Cc1cc(-c2ccc(C(C)C)c(S(=O)(=O)Nc3cc(C)on3)c2)on1	none (no result: G6PDH CS, p97 inhibitor)
COc1ccccc1C(=O)NCCC(=O)NC1CCC(C)CC1 (centres undefined)	none (no result: G6PDH CS, PfM18AAP inh-1, SUMO HTRF inh, PHOSPHO1 block, p97 inhibitor)
Cc1c(NC(=O)CN2CCN(c3ccc(O)cc3)CC2)c(=O)n(-c2ccccc2)n1C	PfM18AAP inh-1 39 | PfM18AAP inh-2 inactive | CTSL1 confirm inactive
COc1c2c(cc3ccc(=O)oc13)CCO2	none (no result: G6PDH CS, p97 inhibitor)
COc1cc(-c2nc(=S)[nH][nH]2)cc(OC)c1OC	PfM18AAP inh-1 35, HDAC3 inhib inconclusive | PfM18AAP inh-2 inactive | CTSL1 confirm inactive
O=C1CN(S(=O)(=O)c2ccc([N+](=O)[O-])cc2)CC(=O)N1	none (no result: G6PDH CS, p97 inhibitor)
